40 molecules from PubChem BioAssay can be followed below.

SMILES strings stand for the structures. Values without a mark were called inactive. The source made the active and inactive calls.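 The calls were made as follows: active = inhibition above the hit cutoff set in the earlier primary screen (cut at about 27% in these data); inactive = the rest.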

The assay deals with Protein phosphatase methylesterase 1 (Homo sapiens) (UniProt Q9Y570). Description: human PME-1 methylesterase inhibition confirmation – biochemical, fluorescence polarization, FP-Rh probe, triplicate (AID 2171).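 Also: 0% = enzyme with DMSO and 100% = wells lacking PME-1.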 The note with it: recombinant PME-1, FP-Rh probe fluorescence polarization; at 5.9 µM; hits give high values. Background: In fluorescence polarisation assays a small probe gives low polarisation when free and higher when bound to something large.
Sequence of Protein phosphatase methylesterase 1 (Homo sapiens) (Q9Y570 whole entry, looked up): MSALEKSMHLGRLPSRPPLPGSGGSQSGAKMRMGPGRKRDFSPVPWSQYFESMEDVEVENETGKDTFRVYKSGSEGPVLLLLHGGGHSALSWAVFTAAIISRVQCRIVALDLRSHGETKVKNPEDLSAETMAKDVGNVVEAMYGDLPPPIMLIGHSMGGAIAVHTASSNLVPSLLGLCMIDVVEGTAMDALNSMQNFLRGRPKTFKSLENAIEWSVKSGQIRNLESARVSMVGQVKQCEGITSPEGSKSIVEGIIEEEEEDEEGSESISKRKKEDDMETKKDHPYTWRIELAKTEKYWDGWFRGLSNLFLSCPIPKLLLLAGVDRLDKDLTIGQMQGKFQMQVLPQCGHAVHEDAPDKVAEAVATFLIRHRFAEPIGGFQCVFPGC
Usually inhibition stands for the drop in the measured response relative to a control, in per cent. In the case of `Brc1ccc(/C=N/Nc2nc3ccccc3o2)cc1`, the inhibition is 22.2%.
For `O=C1C2=C(Nc3ccccc3SC2c2ccco2)c2ccccc21` (stereo not given), the inhibition was 5.92%.
Then `CCn1c(CSc2nnc3ccccn23)nc2cc(C(=O)O)ccc21`, with 59% (active); and `COc1ccc(C2Nc3cccc4cccc(c34)N2)cc1Br`, with 15.1%; and `Cc1ccc(NC(=S)NNc2ccc([N+](=O)[O-])cc2S(=O)(=O)Nc2ccccc2C(=O)O)cc1C`, with 60.2% (active).
To `CC1=Nc2ccccc2/C1=C\c1sc(Nc2ccc(C)cc2)nc1O` belongs 42.2% (active); to `O=Nc1c(O)c2ccccc2c2ccccc12`, 65.8% (active).
To `COc1ccc(/C=N/Nc2cc(C)nc(-n3nc(C)cc3C)n2)c(OC)c1` belongs 41.6% (active); to `Oc1ccc(/C=N/Nc2cccc3cccnc23)c(O)c1`, 82.7% (active); to `O=C(N/N=C/c1c(O)ccc2ccccc12)Nc1ccccc1`, 35.5% (active).
Consider `COc1cc(/C=N/Nc2nc(-c3ccc(S(=O)(=O)N(C)C)cc3)cs2)ccc1O`, for which the inhibition is 19.7%.
To `CCn1c(C)c(/C=N/Nc2nc3ccccc3s2)c2ccccc21` belongs 16.8%; to `O=C1Nc2ccc(Br)cc2C12NNc1ccccc1O2` (stereo not given), 38.5% (active).
Then `Cc1ccc(NS(=O)(=O)c2cccc(C(=O)N3CCN(c4ncccn4)CC3)c2)cc1`, with 9.07%; and `Cn1c(=O)c(C#N)c(-c2ccc(F)cc2)c2cc(C(=O)c3cc(Cl)cc(Cl)c3O)cnc21`, with 59.1% (active).
Then `CCN(CC)c1ccc(S(=O)(=O)N2CCOCC2)cc1NC(=O)CN1CCN(Cc2ccccc2)CC1`, with 72.3% (active).
In the case of `Oc1ccc(Nc2nc3ccccc3nc2Nc2ccc(O)cc2)cc1`, the inhibition is -0.74%.
With `COc1cccc(-c2nc(NC3CCCC3)c3ccccc3n2)c1O`, the inhibition is 13.3%.
Consider `CCc1nnc(NC(=O)CSc2nc(C)c3c(c2C#N)CCCC3)s1`, for which the inhibition was 13.9%.
Then `Cn1c(N/N=C/c2c[nH]c3ccccc23)nc2ccccc21`, with 28.6% (active).
Then `COc1ccc(S(=O)(=O)N(C)C)cc1NC(=O)Cc1c[nH]c2ccccc12`, with 85% (active); and `CC(C)(C)c1ccc(NC(=O)C2=CC=CN3CCS(=O)(=O)N=C23)cc1`, with 9.34%.
Regarding `COCCCNc1c2c3c(cccc3[nH]c1=O)C(=O)c1ccccc1-2`, the inhibition was 133% (active).
As to `Cc1ccc(N/N=C(\C#N)C(N)=S)c(C)c1`, the inhibition is 57.9% (active).
Then `Cn1c2ccccc2c2cc(/C=N/NC(=O)c3ccc(N)cc3)ccc21`, with 19.7%; and `N#CC1=C(N)C(C#N)(C#N)C(c2cccnc2)C2CC(c3ccccc3)CC=C12` (stereo not given), with 83.5% (active); and `CN(C)S(=O)(=O)c1ccc(-c2csc(N/N=C/c3ccc(O)cc3)n2)cc1`, with 25%.
To `Cc1[nH]c2ccccc2c1CCNC(=O)c1ccc2c(c1[N+](=O)[O-])C(=O)c1ccccc1C2=O` belongs 30.9% (active).
For `COc1ccc(/C=N/NC(=O)c2cc3cc(OC)c(OC)cc3[nH]2)cc1`, the inhibition was 8.04%.
Then `O=C1c2cccc3c(O)ccc(c23)C(=O)N1c1ccc(Cl)cc1`, with 28.3% (active).
On to `O=C(N=Nc1c(O)[nH]c2ccccc12)c1cccs1`, for which the inhibition was 42.6% (active).
Then `COc1ccccc1/C=C/C=N/n1c(-c2cc(-c3ccccc3)n[nH]2)n[nH]c1=S`, with 23.4%; and `S=C(NCc1ccccc1)NCc1cccc(CNC(=S)NCc2ccccc2)c1`, with 3.07%.
To `Cc1ccc(C(=O)Nc2nnc(CC(=O)N/N=C/c3ccc(O)c(O)c3)s2)cc1` belongs -26.6%; to `CCc1ccc(S(=O)(=O)/N=C2/C=C(Sc3ncn[nH]3)C(=O)c3ccccc32)cc1`, 52.9% (active).
Then `Oc1[nH]c2ccccc2c1C=Nc1ccc2c(c1)OCO2`, with 23.6%.
As for `CCN(CC)c1ccc(-c2nn3c(-c4ccccc4OC)nnc3s2)cc1`, the inhibition was 22.1%.
To `CC1(C)CC(=O)C2=C(C1)N(CCN1CCOCC1)C1=C(C(=O)CC(C)(C)C1)C2c1cccc(F)c1` belongs 25.2%; to `O=C(O)c1cccc(-c2ccc(/C=N/Nc3ccc([N+](=O)[O-])cc3)o2)c1`, 31.7% (active).
To `CC(C)S(=O)(=O)c1csc(NC(=O)Nc2cccc([N+](=O)[O-])c2)c1Cl` belongs -58.5%.
